Assay outcomes as filed in PubChem.
Rows were chosen to be rich in hits. Some 7.4% of all compounds tested hit in one or more screens of this group.
NPC1 prom act – activators of NPC1 promoter; Huh7 NPC1 promoter luciferase reporter, 24 h; AID 485313; 2.4% of 320,000 active; Potency, µM (top dose mostly 9.22 µM), for inactives: at the top dose activation, most hits filed as activators; also: % of control where 0% means no effect; nearly all actives have a fitted effect of over 60% in size
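Stable NPC1-promoter luciferase Huh7 line; cpd (DMSO) 24 h, 37 °C, 5% CO2; Amplite luciferase reagent 10 min RT; luminescence readout. qHTS format.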
Rab9 promoter act – Rab9 promoter activation | Huh7 Rab9 promoter-luciferase reporter, luminescence, 24 h | Potency, µM (titrated, usually from 9.22 µM), without a hit: at the highest dose activation, negative = inhibition, hits mostly activators | 2.8% of 320,000 active | AID 485297; also: % of control where 0% means no effect; nearly all actives have a fitted effect of over 60% in size
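Huh7 reporter line, Rab9 promoter upstream of luciferase. Compound exposure 24 h at 37 °C in reduced-serum medium with 10% FBS. Read-out: luminescence.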
SMN2 splice up – SMN2 splice variant enhancement | HEK293 SMN2-luciferase splicing reporter, luminescence, 30-36 h | Potency, µM (top dose mostly 46.1 µM), without a hit: top-dose activity change, positive = activation, actives largely listed as activators | 2.8% of 210,000 active | AID 1458; also: % of control where 0% means no effect; nearly all actives have a fitted effect of over 55% in size
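qHTS luciferase splicing reporter: luminescence rises when SMN2 exon 7 is included in transfected HEK293 cells. Compound exposure lasted 30-36 h at 37C, with 4.5 mM final sodium butyrate as control, followed by a ONE-Glo read.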
FLuc modulator – inhibits or activates purified firefly luciferase, miR-21 counter-screen. Potency, µM (series often up to 57.5 µM), inactives show at the highest dose activity change, negative = inhibition, actives largely listed as inhibitors. purified FLuc, Km substrates, luminescence inhibition. 6.9% of 360,000 active;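 also: plate controls were vehicle for no effect and reference inhibitor for full effect; nearly all actives have a fitted effect of over 55% in size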
Target sequence (P08659 whole entry, looked up): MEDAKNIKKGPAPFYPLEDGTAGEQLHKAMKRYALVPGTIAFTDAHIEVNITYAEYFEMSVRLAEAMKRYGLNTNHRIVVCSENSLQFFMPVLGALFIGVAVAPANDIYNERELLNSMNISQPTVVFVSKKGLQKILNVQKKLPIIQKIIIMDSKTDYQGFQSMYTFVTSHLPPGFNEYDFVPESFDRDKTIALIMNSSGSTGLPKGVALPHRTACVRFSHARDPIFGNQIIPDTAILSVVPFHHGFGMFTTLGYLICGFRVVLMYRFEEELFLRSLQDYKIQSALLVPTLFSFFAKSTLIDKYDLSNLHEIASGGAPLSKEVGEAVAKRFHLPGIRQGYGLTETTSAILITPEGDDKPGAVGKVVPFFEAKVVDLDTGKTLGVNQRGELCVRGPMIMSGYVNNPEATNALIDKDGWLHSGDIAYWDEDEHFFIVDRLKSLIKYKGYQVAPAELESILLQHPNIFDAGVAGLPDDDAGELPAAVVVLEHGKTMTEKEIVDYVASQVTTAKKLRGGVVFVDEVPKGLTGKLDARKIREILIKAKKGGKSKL
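Biochemical qHTS of compounds, final roughly 60 µM downward over six points, against 10 nM purified firefly luciferase using Km concentrations of substrates (10 uM D-luciferin, 10 uM ATP) in Tris acetate pH 7.5 buffer; luminescence output.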
ELG1 genotox – induces genotoxicity in HEK293T cells with luciferase-tagged ELG1; Potency, µM (doses to about 46 µM), without a hit: at the highest dose activity change, positive = activation, usual class: activators; HEK293T ELG1-luciferase reporter, luminescence, 16 h; 1.3% of 330,000 active; AID 504466; also: % of control where 0% means no effect; nearly all actives have a fitted effect of over 60% in size
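16 hr compound incubation (37 °C, 5% CO2) of HEK293T cells carrying luciferase-tagged ELG1; luciferase then measured by ONE-Glo luminescence after 30 min at RT.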
An asterisk follows results filed as active; ? = inconclusive; . = no result given; ! = a repeat was not active; [ ] = remark or other dose. Calls follow the shape of the dose curve; as a rule, active = well fitted curve in the direction sought with a large enough effect; inconclusive = small, poorly fitted or top-dose-only effect, or another doubt; inactive = no such curve, though single readings can be large; an effect the other way counts as inactive or inconclusive. Potency is read from the fitted curve at half-maximal effect.

SMILES	NPC1 prom act	Rab9 promoter act	SMN2 splice up	FLuc modulator	ELG1 genotox
CC(OC(=O)c1c2c(nc3ccccc13)/C(=C\c1ccc3c(c1)OCO3)CCC2)C(=O)Nc1ccc(S(N)(=O)=O)cc1 (configuration not stated)	-15%	0%	-14%	?	-1%
COC(=O)N1C(c2ccccc2)=Cc2ccccc2C1CC(C)=O (configuration not stated)	.	.	16%[9.22 µM]	.	.
Nn1c(Nc2ccccc2)nc2sc3c(c2c1=O)CCC3	20%	11%	-51%	9.5µM*	?
CC(=O)Nc1c(C(=O)Nc2cccc(C)c2)nnn1-c1ccc(C)cc1	.	.	9%	17µM*	.
c1ccc(Cn2c(-c3ccco3)nc3nc4ccccc4nc32)cc1	3.5µM*	3.2µM*	16µM*	2.7µM*	?
CC#CC(=O)N1CCC(n2nccc2NC(=O)c2ccc3c(c2)OCO3)CC1	-7%	20%	.	3%	17%
CN(C)/C=C/C(=O)c1ccc(-c2ccc(Cl)cc2Cl)o1	?	4.5µM*	?	9.5µM*	?
COc1ccc(S(=O)(=O)N2CCC(C(=O)Nc3ccc(Oc4ccccc4)cc3)CC2)cc1OC	.	.	-44%	0%	.
CC1=NN2C(=N)/C(=C\c3ccc(SCc4ccccc4)o3)C(=O)N=C2S1	-4%	2%	-18%	-6%	3%
O=C(Nc1nc2ccc(Cl)cc2s1)c1cccc(N2C(=O)CCC2=O)c1	15%	?	.	1.3µM*	?
CCCc1ccc(S(=O)(=O)N2CCC(Oc3ccc(-n4cnnn4)cc3)CC2)cc1	.	.	-6%	2%	.
CCN(Cc1ccccc1)C(=O)COc1ccccc1	-3%	-2%	.	1%	1%
O=C(OCC1CC(c2ccccc2)=NO1)c1ccco1 (configuration not stated)	-1%	1%	.	7.6µM*	2%
Cc1ccc2[nH]c(=O)c(CN(Cc3ccco3)S(=O)(=O)c3c(C)ccc4nsnc34)cc2c1	-5%	-17%	7.9µM*	3%[2.3 µM]	-14%
CCOc1ccc(NC(=O)c2ccc(N)cc2)cc1	?	?	?	9.5µM*	?
O=C(N/N=C/c1cccc2nccnc12)c1ccccc1O	-7%	3%	.	11µM*	12%
O=C(OCC(=O)N1CCc2ccccc21)c1cccnc1Cl	18%	5%	2%	11µM*	?
O=C(COC(=O)CCOc1ccccc1)Nc1ccc(Cl)cn1	-2%	2%	32%	-2%	0%
O=C(N/N=C/c1c[nH]c2ccccc12)c1sc2ccccc2c1Cl	12%	?	?	12µM*	?
CCOc1ccc(NC(=O)c2nn(C)c3c2COc2ccccc2-3)cc1	.	.	.	-15%	.
CC(C)c1ccc2oc3nc(N)c(C(=O)O)cc3c(=O)c2c1	0.32µM*	0.5µM*	.	0.43µM*	.
Cc1cccc(-c2noc(CSc3ccccc3)n2)c1	2.5µM*	3.5µM*	?	9.5µM*	?
CCC(=O)Nc1cccc(NC(=S)NC(=O)c2ccccc2Cl)c1	?	3.5µM*	-5%	?	-1%
C[C@@H]1C[C@H](OC(=O)[C@@H](O)c2ccccc2)CC(C)(C)N1C	.	.	11%[20.6 µM]	.	.
COc1cc(Nc2ccccn2)cc(C(=O)Nc2cccc(C(F)(F)F)c2)c1	2%	-10%	.	?	-13%
SMILES	NPC1 prom act	Rab9 promoter act	SMN2 splice up	FLuc modulator	ELG1 genotox
COc1ccc(C(=O)COC(=O)c2ccc(N(C)C)cc2)cc1	21%	?	5%	1%	-2%
Cc1ccc(C(=O)/C=C/NNC(=O)c2ccccc2O)cc1	10%	7%	.	27µM*	-5%
Cc1ccc(/C=N/NC(=O)c2cccc(NC(=O)c3ccccc3Cl)c2)o1	-2%	-2%	.	17µM*	-4%
COc1ccc(NC(=O)Cc2noc3ccc(C)cc23)cc1Cl	.	.	.	-4%	.
Cc1ccc(NC(=O)c2ccc(OC(=O)C(C)Oc3ccc(Cl)cc3C)cc2)cc1 (configuration not stated)	4.5µM*	1.8µM*	8.9µM*	-27%	?
O=C(NC1CC1)c1cccc(NC(=O)c2cnn(-c3ccccc3)n2)c1	.	.	.	.	-4%
CC(C)Cn1c(=O)c2ccccc2n2c(CCC(=O)N3CCN(c4ccccc4F)CC3)nnc12	.	.	-16%	-2%	.
CCn1cnc2cc(NCc3nc4ccccc4n3Cc3ccccc3)ccc21	3.5µM*	2.8µM*	?	5.4µM*	?
CCCSCCCNC(=O)c1ccc2c(c1)nc1n2CCCCC1	.	.	.	15µM*	.
COc1cccc(Cn2c(=O)n(-c3cc(C)cc(C)c3)c(=O)c3oc4ccccc4c32)c1	.	.	.	-2%	.
CCOC(=O)C1=C(CS(=O)(=O)c2ccc(OC)c(Cl)c2)NC(=O)NC1c1cccc(OC)c1 (configuration not stated)	.	.	1%	5%	.
CC(Sc1nc(-c2ccccc2)c(C#N)c(=O)[nH]1)C(=O)Nc1ccc(F)cc1 (configuration not stated)	.	.	.	17µM*	.
CCOC(=O)C1CCCN(C(=O)CCc2nnc(-c3ccc(C(C)=O)s3)o2)C1 (configuration not stated)	2.5µM*	0.79µM*	.	11µM*	18µM*
COC(=O)c1ccc2nc(NC(=O)C3CCCCC3)sc2c1	0.89µM*	0.32µM*	.	?	?
NC(=O)CCn1c2ccccc2c2ccccc21	-1%	-18%	-2%	-3%	-4%
OC1CC2CC[C@H](C1)N2CCCN1c2ccccc2Sc2ccc(Cl)cc21 (some centres not stated)	.	.	-12%[9.22 µM]	.	.
O=C1CCCC1C(O)c1ccc2ccccc2c1 (configuration not stated)	.	.	-3%	.	.
COc1ccc(OC)c(NC(=O)c2nc(SCc3ccccc3F)ncc2Cl)c1	.	.	6%	-1%	.
O=C(Nc1ccc(N2CCCC2)cc1)c1cc2ccccc2o1	3.5µM*	2µM*	.	3µM*	?
COc1ccc(/C=N/NC(=O)c2ccoc2C)cc1O	12%	24%	?	?	?
Cc1cc(=O)c2c(O)c3c(O)cc(=O)c4c3c3c(cc(O)c1c23)C(C)(C)C=4O	.	.	-11%	.	.
O=C(/C=C/c1ccc2c(c1)OCO2)N1CCOCC1	19%	26%	.	17µM*	11%
O=C(CSc1ncnc2nc[nH]c12)c1ccccc1	2.8µM*	4µM*	11µM*!	21µM*	1%
Cc1ccc(-c2ccc(/C=N\NC(=O)c3cc4c(ccc5ccccc54)o3)o2)cc1[N+](=O)[O-]	1%	-1%	-17%	-5%	7%
Cc1ccc(-c2cc(C(=O)N/N=C/C(Br)=C/c3ccccc3)n[nH]2)o1	-3%	22%	-2%	24µM*	-2%
O=C(CNc1ccc2ccccc2c1)N/N=C/c1cc2ccccc2nc1Cl	7%	-3%	-17%	15µM*	-2%
CCn1c(=N)n(CCOc2ccc(Br)cc2)c2ccccc21	.	.	.	1%	.
Cc1ccc2c(c1)c1cccc3c1n2CCN3CCC(N)=O	3.2µM*	3.2µM*	20µM*	6µM*	5µM*
COC(=O)C/C=C/[C@@H](C)[C@H](OC)c1c(Br)ccc2c1OCO2	.	.	4%	.	.
